Our source for the inhibition values is PubChem BioAssay AID588405 (Sanford-Burnham Center for Chemical Genomics, 2011).

In all, about 360,000 compounds went through this assay and about 6,200 (1.7%) were called active.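 The calls were made as follows: active = inhibition of at least 50% at 20 µM; inactive = the rest.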 Many of the other results were omitted from the sample, so actives are more common in it than they were.

The test is described as follows: Peg3 promoter-driven luciferase inhibitors, primary screen, cell-based, HeLa, luciferase luminescence (AID 588405). Conditions: HeLa PEG-Prom luciferase reporter, overnight, at 20 µM, stronger effect = higher value.
With `COc1cc(OC)cc(C2(C#N)CCN(C)CC2)c1`, the inhibition was 16.1% (inactive).
As for `O=c1[nH]c2ccccc2n1C1CCN(C(c2ccccc2)c2nnnn2Cc2ccccc2)CC1` (stereo unspecified), the inhibition is 71% (active).
As for `N#CC1=C(N)Oc2c(c(=O)oc3ccccc23)C1c1ccccc1OC(=O)c1cccs1` (stereo unspecified), the figure is 19.6% (inactive).
The value for `COC(=O)[C@@H]1C(OC(=O)c2ccccc2)CC2CCC1N2C` (stereo partly specified) was -10.5% (inactive); that for `COc1cc(-n2c(=S)[nH]c3ccc(C)cc3c2=O)c(Cl)cc1Cl` was 30.3% (inactive); that for `CCC(C)(O)C(=O)OC1C(=O)OC2CC3C(C)=CC(=O)C(O)C3(C)C3C4(O)OCC23C1C(C)C4O` (stereo unspecified) was 100% (active).
The value for `CC1C(=O)OC2CCN3CC=C(COC(=O)C(C)(O)C1(C)O)C23` (stereo unspecified) was -0.84% (inactive); that for `CN1CCC(N(C)Cc2cccnc2)CC1` was -0.72% (inactive).
For the compound `CC(C)n1c(=O)c(C=Nc2ccc(Br)cc2)c(O)n(Cc2ccco2)c1=O`, the inhibition is 8.27% (inactive).
In the case of `O=C1NCN(c2ccccc2)C12CCN(C(c1cccs1)c1nnnn1C1CCCCC1)CC2` (stereo unspecified), the inhibition is 22% (inactive).
On to `O=C(C1CC(=O)N(C2CCCC2)C1)N1CCC2(CC1)OCCO2` (stereo unspecified), for which the inhibition is -6.37% (inactive).
As to `COC(=O)C1=C(c2ccc(Cl)c(C(F)(F)F)c2)C[C@@H]2CC[C@H]1N2C(=O)NC1CC1`, the inhibition is -0.39% (inactive).
Regarding `CNCC(O)c1cc(F)c(OCc2ccccc2)c(OCc2ccccc2)c1F` (stereo unspecified), the inhibition is 100% (active).
The value for `CCOC(=O)c1c(C)c(C(=O)N2CCC3(CC2)OCCO3)c(C)n1CC` was 13.1% (inactive).
With `CCN1CCN(c2ccc([N+](=O)[O-])cc2C#N)CC1`, the inhibition was 13.3% (inactive).
Take `O=C(O)CCn1cc(C=C2C(=O)NC(=S)NC2=O)c(-c2cccc(Br)c2)n1`: the inhibition was -1.73% (inactive).
Take `CC(=CCOc1ccc2ccc(=O)oc2c1)C1=CC(=O)C(C)(C)O1`: the inhibition was 62.4% (active).
The value for `COc1ccccc1NC(=O)N1C[C@@H]2C[C@@H](C1)c1cccc(=O)n1C2` was -1.31% (inactive); that for `CCc1cccc2c(C#N)cn(CC(=O)N3CCOCC3)c12` was 16.4% (inactive).
`CC(C)CN1Cc2cc(N3CCCCC3)ccc2-n2nncc2C1`: the inhibition was -1.02% (inactive).
As for `CC1([N+](=O)[O-])COP(=O)(Nc2ccc(F)cc2)OC1` (stereo unspecified), the figure is 3.6% (inactive).
